Source: PubChem
Shown are actives, neighbours in structure and some others; about 0.44% of the full set was active somewhere.
YopH PTP inh – inhibitors of Yersinia enterocolitica YopH tyrosine phosphatase. fluorescence Ex485/Em525. inhibition, % (test concentration not listed). hit rate 0.16% among 140,000; in the data active = inhibition above about 50%
RmlC RmlD mix – mixture blocks RmlC and RmlD coupled enzyme activity; inhibition, % at 5.5 µM; RmlC/RmlD coupled enzyme inhibition, 384-well mixture HTS; AID 1532; hit rate 0.39% among 110,000; in the data active = inhibition above about 30%, passing the limit was not always enough; inconclusive = no clear call, values can overlap the other calls
RmlCD fluor art – shows fluorescent artifact in RmlC/RmlD assay, dose-response counter-screen | shares compounds with RmlC RmlD mix | RmlC/RmlD assay fluorescence artifact counter-screen | calls only | hit rate 96% among 360; call rule not given here;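 also: compound alone with no enzyme and no substrates present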
Starred values were filed as active, the others as inactive.

For COc1ccc(-c2c(C3=CCCCC3)oc3ccc(-c4ccc5c(c4)OCO5)cc23)cn1 the results were RmlC RmlD mix 2.
`O=C(NCCN1CCOCC1)c1ccc(=O)oc1` gave YopH PTP inh -7, RmlC RmlD mix 43* and RmlCD fluor art active.
`CCOC(=O)c1c(C)n(C)c2ccc(OC(=O)c3ccco3)cc12` gave YopH PTP inh -2 and RmlC RmlD mix 7.
Screening Cc1cccn2c(=O)c3cc(C(=O)N4CCN(C(=O)c5ccco5)CC4)n(C)c3nc12 returned YopH PTP inh -12.
For CCOC(=O)c1cc2c(nc1N)CC(C)(CC)OC2 (centres undefined) the results were YopH PTP inh -3 and RmlC RmlD mix 2.
Screening Cc1cc(=O)oc2c(CN3CCN(C)CC3)c(O)c(Cl)cc12 returned YopH PTP inh -39.
For Cc1c(CCC(=O)O)c(=O)oc2cc3occ(-c4ccc(F)cc4)c3cc12 the results were YopH PTP inh -44 and RmlC RmlD mix -6.
For O=C(C1=C[C@H](c2ccccc2)C[C@H](OCCCCO)O1)N1CCOCC1 the results were RmlC RmlD mix 3.
For O=C(N/N=C1\CCCc2c1[nH]c1ccc([N+](=O)[O-])cc21)c1ccncc1 the results were YopH PTP inh 2.
C=CCn1c(SCc2csc(-c3ccc(Cl)cc3)n2)nnc1-c1ccccc1OC was read as YopH PTP inh -9.
For Cc1ccc(C)c(NC(=O)c2ccc(S(=O)(=O)C(F)F)cc2)c1 the results were YopH PTP inh 0.
For CCc1cc(=O)oc2c(CN3CCN(C)CC3)c(O)c(Cl)cc12 the results were YopH PTP inh 8, RmlC RmlD mix 126* and RmlCD fluor art active.
Screening COC(=O)c1ccc(-c2cc(C(=O)O)c3cc4c(cc3n2)OCCO4)cc1 returned YopH PTP inh -63, RmlC RmlD mix 48* and RmlCD fluor art active.
For Clc1ccc(-c2cn3c(n2)-c2ccccc2C3)cc1Cl the results were YopH PTP inh -32.
Screening CCOC(=O)C[C@H]1c2ccccc2S(=O)(=O)N1c1cccc(OC)c1 returned RmlC RmlD mix -3.
CC(C)c1nnc(NC(=O)CCC(=O)NC2CCCc3ccccc32)s1 (centres undefined) was read as YopH PTP inh -13.
CC(C)(C)C1CCc2c(sc(NC(=O)c3ccco3)c2C(N)=O)C1 (centres undefined) was read as YopH PTP inh -22, RmlC RmlD mix 64* and RmlCD fluor art active.
Screening O=C1C(O)=C(O)C(=O)c2ccccc21 returned RmlC RmlD mix 6.
COc1ccc2cc3cc(C(=O)NC(C)C)oc3nc2c1 was read as YopH PTP inh -1, RmlC RmlD mix 96* and RmlCD fluor art active.
Nc1c(C(=O)NCCN2CCOCC2)c2nc3ccccc3nc2n1Cc1ccco1 was read as YopH PTP inh -3, RmlC RmlD mix 37* and RmlCD fluor art active.
`COCCCn1cnc2oc3nc4ccccc4nc3c2c1=O` gave YopH PTP inh -11, RmlC RmlD mix 50* and RmlCD fluor art active.
Cc1cc(=O)oc2cc(OC(=O)CCN3C(=O)c4ccccc4C3=O)ccc12 was read as YopH PTP inh -26 and RmlCD fluor art active.
`COc1ccccc1CNC(=O)c1c(N)n(CCCN2CCOCC2)c2nc3ccccc3nc12` gave YopH PTP inh -12.
Screening COc1ccc(OC)c(NC(=O)C(=O)NCCC2=CCCCC2)c1 returned YopH PTP inh -4.
Screening COc1ccc2cc3cc(C(=O)NCc4ccccn4)oc3nc2c1 returned YopH PTP inh -31.
Screening COC(=O)Cc1c(C)c2cc(Cl)c(OC(=O)c3ccco3)cc2oc1=O returned YopH PTP inh -18.
`Cc1c(NC(=S)NC(NC(=O)C(C)(C)C)C(Cl)(Cl)Cl)c(=O)n(-c2ccccc2)n1C` (centres undefined) gave YopH PTP inh -21.
For NC(=O)CSc1nc2cc3c(cc2c(=O)n1CCCC(=O)NCc1ccc2c(c1)OCO2)OCO3 the results were YopH PTP inh 5 and RmlC RmlD mix -9.
`COc1ccc(C2OC34CCCCC3C(C#N)(C#N)C2(C#N)C(=N)O4)cc1` (centres undefined) gave YopH PTP inh -12, RmlC RmlD mix 64* and RmlCD fluor art active.
`COC(=O)[C@@H]1C[C@H]2CC[C@H](O)C[C@H]2N1Cc1ccc(-c2ccccc2)cc1` gave RmlC RmlD mix -12.
Brc1ccc(-c2cn3cccnc3n2)cc1 was read as YopH PTP inh -20, RmlC RmlD mix 45* and RmlCD fluor art active.
COc1ccc(/C=C/C(=O)c2ccc(NC(=O)c3cccs3)cc2)cc1OC was read as YopH PTP inh -26 and RmlC RmlD mix 21.
For Cc1csc(NC(=O)c2nn(C)c(C)c2[N+](=O)[O-])n1 the results were YopH PTP inh -11.
CC(=O)N1N=C(c2ccc3ccccc3c2)OC1(C)C was read as YopH PTP inh -15.
COc1cc(/C=C/C(=O)Nc2ccc(N3CCCCC3)c(S(=O)(=O)Nc3ccccc3Cl)c2)cc(OC)c1OC was read as YopH PTP inh -23.
Screening Cc1cc(C(=O)CSc2n[nH]c(-c3ccccc3F)n2)c(C)n1Cc1cccs1 returned YopH PTP inh -6 and RmlC RmlD mix -15.
For O=C(NCCN1CCOCC1)c1ccncc1 the results were YopH PTP inh -31 and RmlC RmlD mix -18.
For C=C(C)C(=O)Nc1cccc(C2=NOC3(C2)C[C@@H](C(N)=O)N(C(=O)CC(c2ccccc2)c2ccccc2)C3)c1 (some centres undefined) the results were RmlC RmlD mix 2.
Cc1cccn2c(=O)c3cc(C(=O)NCCN4CCOCC4)c(=N)n(CCc4ccccc4)c3nc12 was read as YopH PTP inh -28.
For Cc1ccc2nc(-c3cccc(NC(=O)c4ccc5c(c4)OCCO5)c3)oc2c1 the results were YopH PTP inh -25 and RmlC RmlD mix 2.
For N#Cc1sc(=O)[nH]c1Cl the results were RmlC RmlD mix 3.
CC(C)Oc1cc2oc(=O)c3c(c2cc1Cl)CCC3 was read as YopH PTP inh -89 and RmlC RmlD mix -6.
Screening N#Cc1c(N2CCCC2)nc(N)c2c(N)nc(N3CCCC3)cc12 returned YopH PTP inh 101* and RmlC RmlD mix 0.
`COc1ccc(-c2c[n+]3c4n2CCCCC4=C(c2ccccc2)C3)cc1` gave YopH PTP inh -42, RmlC RmlD mix 91* and RmlCD fluor art active.
Screening Cc1nc(-c2ccc(Cl)cc2)sc1C1(C)CC(c2cccc(F)c2)=NO1 (centres undefined) returned RmlC RmlD mix 5.
COc1ccc2cc3cc(C(=O)Nc4cc(OC)c(OC)c(OC)c4)oc3nc2c1 was read as YopH PTP inh -12 and RmlC RmlD mix 13.
N#Cc1c(C(F)(F)F)cc(C2CC2)[nH]c1=O was read as YopH PTP inh -17, RmlC RmlD mix 40* and RmlCD fluor art active.
O=C1CCC(=O)N1CC(=O)N1c2ccccc2Sc2ccccc21 was read as YopH PTP inh 54* and RmlC RmlD mix 8.
CCCCN(C(=O)CN1CCOCC1)c1c(N)n(CC(C)C)c(=O)[nH]c1=O was read as YopH PTP inh -6.
